Hits are enriched below; roughly 1.3% of the tested compounds scored in any of these assays.
VLA-4 inh: inhibition in human VLA-4 binding assay, primary screen, VLA-4 allosteric modulator project, MLPCN library, flow cytometry, VLA-4 expressing cells; Integrin alpha-4 (Homo sapiens), P13612; ligand binding flow cytometry; inhibition, % (about 7 µM as worked out from the volumes in the protocol); 330,000 compounds, 0.2% hits; AID 2557, 2010; in the data active = inhibition above about 50%
Bfl-1 A1 inh: caspase 3/7 activation in MEF A1-2A-BIM cells, primary screen, A1 inhibitor project, cell-based, luminescence, HTS; Caspase-Glo 3/7 luminescence, 3 h; percent of clofoctol response, vehicle zero; caspase activation, % (no concentration beside the values); 330,000 compounds, 0.066% hits;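 active = over half of replicate activation scores above 10%, or exactly half above 10 with the replicate mean above 10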
GRK2 aptamer HTS: compounds blocking aptamer binding on GRK2 – biochemical, human GRK2, bead flow cytometry, HTS, primary screen. inhibition of aptamer binding, % at 10 µM. 330,000 compounds, 0.59% hits. FAM-aptamer displacement from GRK2. Beta-adrenergic receptor kinase 1 (Homo sapiens), P25098;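 active = inhibition of aptamer binding above 40%, roughly 3 SD of noise, on plates passing a quality check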;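 also: median bead fluorescence of bound FAM aptamer so fluorescent compounds give negative values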
Beta2AR agonist: beta2AR agonists driving receptor internalization, primary screen, cell-based, FAP fluorogen, flow cytometry; AID 504454, 2011; Am2.2-beta2AR cells; Beta-2 adrenergic receptor (Homo sapiens), P07550; 340,000 compounds, 0.43% hits; response, % (test concentration not listed);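 active = response above a set limit, near 3 SD of response in nonfluorescent compounds, cut at about 42% in these data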
Target sequence (P07550 whole entry, looked up): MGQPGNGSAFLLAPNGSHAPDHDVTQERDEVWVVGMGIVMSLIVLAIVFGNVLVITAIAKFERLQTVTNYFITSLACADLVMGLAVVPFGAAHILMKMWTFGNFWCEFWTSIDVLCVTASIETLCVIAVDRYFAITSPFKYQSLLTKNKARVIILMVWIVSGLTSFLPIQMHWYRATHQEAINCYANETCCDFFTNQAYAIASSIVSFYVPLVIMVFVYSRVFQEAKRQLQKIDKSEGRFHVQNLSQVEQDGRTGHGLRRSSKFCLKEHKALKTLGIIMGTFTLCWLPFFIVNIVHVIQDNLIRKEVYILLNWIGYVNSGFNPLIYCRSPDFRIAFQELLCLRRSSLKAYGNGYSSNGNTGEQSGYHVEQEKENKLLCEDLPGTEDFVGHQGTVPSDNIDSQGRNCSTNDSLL
NTR1 ag: agonists of human NTR1, primary screen, imaging, U2OS cells, beta-arrestin-GFP, high content | Neurotensin receptor type 1 (Homo sapiens), P30989 | NTR1-U2OS beta-arrestin-GFP spot imaging, agonist mode | activation, % at 20 µM | 330,000 compounds, 0.17% hits;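 active = activation at or above 40% of the spot to cytoplasm intensity ratio, with at least 20 cells analyzed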;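 also: 0% = DMSO without peptide and 100% = 100 nM NTR1 peptide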
VLA-4 mod pick: retest of VLA-4 allosteric modulators, confirmation, cell-based, cherry-picked plates, U937, HUTS-21 LIBS antibody | shares compounds with VLA-4 inh | U937 cells, HUTS-21 LIBS mAb binding, flow cytometry; LDV ligand present at threefold Kd | inhibition, % at 6.7 µM | 1,300 compounds, 2% hits | AID 2813, 2010; in the data active = inhibition above about 40%;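 also: 0% = ligand without compound and 100% = no ligand background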
* hit, by the source's call; i = inactive; . = no result given; ! = not active in a repeat.

SMILES | VLA-4 inh | Bfl-1 A1 inh | GRK2 aptamer HTS | Beta2AR agonist | NTR1 ag | VLA-4 mod pick
CC(C)CCN(CC(=O)NCc1ccc(F)cc1)S(=O)(=O)c1ccccc1F | 1 | 1 | 2 | 1 | -1 | 0
ON=Cc1cccn1-c1ccccc1 | 1 | -1 | 1 | -1 | 0 | .
CCN(CC)CCOCCOC(=O)C1(c2ccccc2)CCCC1 | 57* | 1 | 0 | 2 | -1 | 2
O=C(NCCc1ccc(F)cc1)C1CCN(C(=O)Nc2ccccc2)CC1 | 58* | 1 | 0 | 1 | 4 | 0
CC(C)Oc1ccccc1C1CC(=O)Nc2cc3c(cc21)OCO3 (stereo unspecified) | 57* | 1 | 2 | 25 | 6 | 42*
Cc1ccc(S(=O)(=O)N2[C@@H](c3ccc(C(C)(C)C)cc3)C(C(=O)O)=CC[C@H]2c2cccs2)cc1 | 60* | . | 0 | -2 | 6 | 2
COc1ccc(C(=O)NC(C)c2nnc(SCC(=O)Nc3nc4ccccc4s3)n2C)cc1 (stereo unspecified) | -10 | 0 | 1 | -11 | 0 | 4
Cc1cccn2c(=O)c3cc(C(=O)NCCN4CCOCC4)c(=N)n(Cc4ccc(F)cc4)c3nc12 | 7 | -1 | 1 | -1 | 2 | .
COc1ccccc1C1CC(=O)Nc2cc(C)c(C)cc21 (stereo unspecified) | 6 | 0 | 2 | 3 | 2 | .
CCn1cc(C(=O)N[C@@H](CCSC)C(=O)NCCCO)c(=O)c2cc3c(cc21)OCO3 | 40 | 0 | 5 | -1 | 2 | 4
CCOc1ccccc1NC(=O)C1CCCN(S(=O)(=O)c2ccc3c(c2)C(C)(C)C(=O)N3C)C1 (stereo unspecified) | 50* | 1 | 2 | -9 | 1 | 0
CS(=O)(=O)N(CC(N)=O)c1cccc(Br)c1 | -2 | 2 | 1 | -9 | 0 | .
CN1C(=O)Cc2cc(S(=O)(=O)Nc3ccc(N4CCOCC4)cc3)ccc21 | 11 | 1 | 5 | -27 | -2 | 4
COc1ccc(Cl)cc1C(=O)Nn1c(C)nc2ccccc2c1=O | 6 | 0 | 0 | -17 | 2 | .
CCOc1cccc(CN(C)CC2CCCN(CCc3ccc(Cl)cc3)C2)c1O (stereo unspecified) | -6 | 0 | 0 | 8 | 2 | .
CCCCNc1ccc2c(c1)C1CC2CCN1C(=O)OCc1ccccc1 (stereo unspecified) | . | . | . | 7 | . | .
O=C(CC1C(=O)NCCN1Cc1cccc(F)c1F)NCCCC1CCCC1 (stereo unspecified) | -11 | 1 | 0 | 0 | 1 | .
CCN(CC(=O)NCc1ccc(F)cc1)S(=O)(=O)c1ccc(C)cc1 | 2 | 0 | 1 | -6 | 0 | 2
Cn1c(SCC(=O)NCC2CCCO2)nnc1-c1ccc(Cl)cc1 (stereo unspecified) | 6 | 1 | 0 | 5 | -4 | .
CC(=O)c1c(C)[nH]c(C(=O)OCC(=O)NCCC2=CCCCC2)c1C | 23 | -1 | 0 | 8 | 2 | .
COc1ccc(C(=O)Nc2cc(C)nn2-c2cccc(F)c2)cc1 | -7 | 0 | 0 | -4 | 1 | .
COC(=O)c1ccccc1NC(=O)C1CCN(C(=O)c2cc(OC)cc(OC)c2)CC1 | 5 | 1 | 0 | 0 | 0 | -5
Cc1ccc(-c2cc3onc(-c4ccccc4)c3c(=O)n2C)cc1 | 15 | -7 | 0 | 0 | 12 | .
Cc1cc2c(cc1C)C(c1ccccc1OC(C)C)CC(=O)N2 (stereo unspecified) | 3 | 1 | 0 | 12 | 7 | -5
CCn1c(=O)c([N+](=O)[O-])c(NCCN(C)C)c2ccccc21 | -10 | 0 | 0 | -3 | -1 | .
SMILES | VLA-4 inh | Bfl-1 A1 inh | GRK2 aptamer HTS | Beta2AR agonist | NTR1 ag | VLA-4 mod pick
CCN1CCN(Cc2ccc(NC(=O)c3cc(NC(=O)N4CCNC4=O)cc(OC)c3)cc2C(F)(F)F)CC1 | 55* | -1 | 1 | 9 | 4 | -2
COc1ccc(S(=O)(=O)Nc2ccc3c(c2)n(C)c(=O)n3C)cc1OC | 3 | 1 | 0 | 3 | -1 | .
CC1CC(C)CN(C(=O)CN2C(=O)NC(c3ccccc3)(c3ccccc3)C2=O)C1 (stereo unspecified) | 9 | 1 | 11 | 8 | 7 | .
CO[C@H]1CC[C@@]2(C)[C@@H](CC[C@@H]3[C@@H]2CC[C@@]2(C)[C@H]3C[C@H](C(=O)O)O[C@]23CCCO3)C1 | . | . | 0 | 2 | 0 | .
CCCCN(C)C(=O)C(Cc1ccccc1)NS(=O)(=O)c1ccc2c(c1)CCC(=O)N2 (stereo unspecified) | 54* | 0 | 1 | 1 | -2 | -2
N#CC1=C(S)N=C(N)C(c2nc(-c3ccccc3)cs2)C12CCCC2 (stereo unspecified) | 91* | 1 | 2 | 30 | -1 | -2
Cc1ccc(CONC(=O)c2ccc([N+](=O)[O-])cc2)cc1 | -7 | 0 | 0 | -2 | -1 | .
CSc1ncccc1C(=O)OC(C)C(=O)Nc1cccc(S(=O)(=O)N2CCOCC2)c1 (stereo unspecified) | 1 | -2 | 0 | -1 | 3 | .
Cn1c(=O)c(C(=O)NNC(=O)c2ccccc2F)c(O)c2ccccc21 | 12 | -1 | 0 | -2 | 1 | .
CCNC(C(=O)c1c[nH]c2c(CC)cccc12)c1ccccc1 (stereo unspecified) | 11 | 0 | 0 | 13 | -1 | .
Cc1ccc(NC(=O)CCCSc2nc3ccccc3[nH]2)cc1 | i | 0 | 0 | -24 | -1 | .
COc1cc(OC)cc(C(=O)NC(C(=O)N2CCc3ccccc3C2)C(C)C)c1 (stereo unspecified) | 50* | 2 | 1 | 5 | 1 | 5
C/C=C(/C)C(=O)Nc1cccc(C2=NOC3(C2)C[C@H](C(N)=O)N(C(=O)Cc2ccc([N+](=O)[O-])cc2)C3)c1 (stereo partly specified) | 1 | 0 | 0 | -3 | 0 | .
O=C1CC2C(CCC23OCCO3)c2ccc3ccccc3c21 (stereo unspecified) | . | . | . | -11 | . | .
Cc1ccc(C)c(NC(=O)c2cc(S(=O)(=O)N3CCCCC3)ccc2N2CCOCC2)c1 | 51* | 0 | 0 | 0 | 3 | 4
O=C(N[C@@H]1c2ccccc2CC[C@@H]1OCc1ccccc1)c1ccc(-c2ccccc2)cc1 | . | . | 0 | 3 | 4 | .
Nc1nc(=S)c2[nH]cnc2[nH]1 | 57* | 1 | 0 | 0 | 6 | -2
COC(=O)c1c(C)[nH]c(C(=O)C(C)OC(=O)C2CC2)c1C (stereo unspecified) | 0 | 0 | 0 | 4 | -1 | -4
CCCCCC#CCC#CCC#CCC#CCCCC(=O)O | 2 | . | 50* | . | -2 | .
CCCOc1ncnc2c1[nH]c1ccc(C)cc12 | 5 | -6 | 0 | . | 1 | 1
Cc1ccc(-c2nn3c(-c4ccco4)nnc3c3ccccc23)cc1S(=O)(=O)NCC1CCCO1 (stereo unspecified) | 39 | 0 | 0 | 5 | 11 | 3
Cc1cc(C(F)(F)F)nc(CCNC(=O)C2CCC(=O)N(Cc3cccc(F)c3)C2)n1 (stereo unspecified) | -20 | 0 | 0 | -7 | 1 | .
O=C(NNC(=O)c1ccccc1-c1ccccc1C(=O)O)c1ccccc1 | 13 | 1 | 2 | 3 | 0 | .
O=C(c1cc(-c2ccccn2)nc2c(Cl)cccc12)N1CCN(C(=O)C2CCCO2)CC1 (stereo unspecified) | 1 | 0 | 2 | 4 | -1 | 0
CC(=O)OCCN(C)c1cc(SC(C)C)c2nonc2c1[N+](=O)[O-] | 16 | 1 | 1 | 17 | 1 | .
